Assay results taken from PubChem BioAssay (EPA / NIEHS).
Active and inactive are the calls of the source. How the source made its calls: active means hit-call score of the fitted dose curve at least 0.9, where 1 is the maximum; inactive means score below 0.9.

Legend:
Conditions in all cases: mRNA level, 48 h; actives raise or lower the signal
CYP2C9 (gene 1559) = assay: LTEA_HepaRG_CYP2C9: Life Technologies and Expression Analysis (LTEA) Assay for CYP2C9 using HepaRG (AID 2283484)
Summary of the method: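 Differentiated human HepaRG cells in serum-free induction medium were exposed 48 h to chemicals in 8-point half-log series from 100 uM (0.5% DMSO), in duplicate. CYP2C9 mRNA was measured by qRT-PCR, normalized to ACTB/GAPDH/POLR2A, with bidirectional fitting versus DMSO.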

CYP2E1 (gene 1571) = assay: LTEA_HepaRG_CYP2E1: Life Technologies and Expression Analysis (LTEA) Assay for CYP2E1 using HepaRG (AID 2283485)
Summary of the method: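 Human liver line HepaRG, plated 48 h, then serum-free induction medium + chemical x 48 h; 8-pt CRC from 100 uM, half-log, 0.5% DMSO, n=2. Readout: CYP2E1 mRNA qRT-PCR vs ACTB/GAPDH/POLR2A; bidirectional fit vs DMSO.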

CYP4A11 (gene 1579) = assay: LTEA_HepaRG_CYP4A11: Life Technologies and Expression Analysis (LTEA) Assay for CYP4A11 using HepaRG (AID 2283486)
Summary of the method: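 Human hepatic HepaRG cultures receive duplicate 48 h exposures across a concentration-response series topping at 100 uM. Expression changes in CYP4A11 are measured by qRT-PCR relative to DMSO controls.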

[1] = read-out: DNA damage-inducible transcript 3 (DDIT3), DDIT3 (gene 1649); assay: LTEA_HepaRG_DDIT3: Life Technologies and Expression Analysis (LTEA) Assay for DNA damage-inducible transcript 3 (DDIT3) using HepaRG (AID 2283488)
Summary of the method: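 HepaRG plated 48 h, switched to serum-free induction medium, dosed 48 h (100 uM top, half-log, 8 pts, 0.5% DMSO, n=2); RNA isolated; DDIT3 by qRT-PCR; bidirectional curve fit vs DMSO.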

[2] = read-out: Pro-epidermal growth factor (Homo sapiens) (UniProt P01133); assay: LTEA_HepaRG_EGF: Life Technologies and Expression Analysis (LTEA) Assay for Epidermal growth factor (EGF) using HepaRG (AID 2283489)
Summary of the method: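 Concentration-response mRNA assay: HepaRG cells dosed 48 h (max 100 uM, 0.5% DMSO), EGF measured by qRT-PCR and normalized to ACTB/GAPDH/POLR2A.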

[3] = read-out: Ezrin (EZR), EZR (gene 7430); assay: LTEA_HepaRG_EZR: Life Technologies and Expression Analysis (LTEA) Assay for Ezrin (EZR) using HepaRG (AID 2283491)
Summary of the method: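 Read-out is EZR transcript level by qRT-PCR, normalized to three housekeeping genes and fitted bidirectionally against the DMSO control. Human HepaRG cells received test chemicals for 48 h at eight half-log concentrations up to 100 uM in 0.5% DMSO.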

[4] = read-out: Cytochrome P450 3A7 (Homo sapiens) (UniProt P24462); assay: LTEA_HepaRG_CYP3A7: Life Technologies and Expression Analysis (LTEA) Assay for CYP3A7 using HepaRG (AID 2283492)
Summary of the method: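 qRT-PCR of CYP3A7 in HepaRG lysates after 48 h treatment; concentration-response (8 points, max 100 uM) analysed bidirectionally relative to 0.5% DMSO controls.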

CYP3A5 (gene 1577) = assay: LTEA_HepaRG_CYP3A5: Life Technologies and Expression Analysis (LTEA) Assay for CYP3A5 using HepaRG (AID 2283493)
Summary of the method: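 HepaRG plated 48 h, switched to serum-free induction medium, chemicals added 48 h (max 100 uM, half-log, 0.5% DMSO). RNA isolated; CYP3A5 by TaqMan qRT-PCR. Gain/loss vs DMSO.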

[5] = read-out: Fatty Acid-Binding Protein 1 (FABP1), FABP1 (gene 2168); assay: LTEA_HepaRG_FABP1: Life Technologies and Expression Analysis (LTEA) Assay for Fatty Acid-Binding Protein 1 (FABP1) using HepaRG (AID 2283494)
Summary of the method: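 Differentiated human HepaRG cells exposed 48 h in serum-free induction medium to eight half-log concentrations up to 100 uM (0.5% DMSO), duplicate. FABP1 mRNA by qRT-PCR, normalised to ACTB, GAPDH, POLR2A; bidirectional fitting against DMSO.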

[6] = read-out: Cytochrome P450 4A22 (Homo sapiens) (UniProt Q5TCH4); assay: LTEA_HepaRG_CYP4A22: Life Technologies and Expression Analysis (LTEA) Assay for Cytochrome P450 4A22 (CYP4A22) using HepaRG (AID 2283495)
Summary of the method: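 Concentration-response (8 points, max 100 uM, 0.5% DMSO) in human HepaRG liver cells after 48 h exposure. CYP4A22 mRNA by TaqMan qRT-PCR with housekeeping-gene normalization.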

[7] = read-out: Cytochrome P450 7A1 (Homo sapiens) (UniProt P22680); assay: LTEA_HepaRG_CYP7A1: Life Technologies and Expression Analysis (LTEA) Assay for Cytochrome P450 7A1 (CYP7A1) using HepaRG (AID 2283496)
Summary of the method: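 HepaRG cells plated 48 h, then switched to serum-free induction medium and exposed in duplicate for 48 h to 8-point half-log series from 100 uM in 0.5% DMSO. CYP7A1 mRNA by qRT-PCR (TaqMan), normalized to ACTB/GAPDH/POLR2A; bidirectional fit versus DMSO.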

[8] = read-out: Glutathione S-Transferase (GSTA2), GSTA2 (gene 2939); assay: LTEA_HepaRG_GSTA2: Life Technologies and Expression Analysis (LTEA) Assay for Glutathione S-Transferase (GSTA2) using HepaRG (AID 2283497)
Summary of the method: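 Differentiated human HepaRG cells were exposed in duplicate for 48 h in serum-free induction medium, 8 points from 100 uM top in half-log steps, 0.5% DMSO. GSTA2 mRNA was measured by TaqMan qRT-PCR, normalized to ACTB, GAPDH and POLR2A; bidirectional fit versus DMSO.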

[9] = read-out: Glutamate-cysteine ligase catalytic (GCLC), GCLC (gene 2729); assay: LTEA_HepaRG_GCLC: Life Technologies and Expression Analysis (LTEA) Assay for Glutamate-cysteine ligase catalytic (GCLC) using HepaRG (AID 2283498)
Summary of the method: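 Differentiated HepaRG cells exposed 48 h in serum-free induction medium, eight-point half-log series topping at 100 uM in 0.5% DMSO, duplicates. GCLC mRNA by qRT-PCR normalized to ACTB, GAPDH and POLR2A, fitted bidirectionally versus DMSO.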

[10] = read-out: growth arrest and DNA damage 45 (GADD45G), GADD45G (gene 10912); assay: LTEA_HepaRG_GADD45G: Life Technologies and Expression Analysis (LTEA) Assay for growth arrest and DNA damage 45 (GADD45G) using HepaRG (AID 2283499)
Summary of the method: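 Concentration-response in HepaRG: 48 h dosing, 0.5% DMSO, highest level 100 uM. GADD45G expression by qRT-PCR, normalised to endogenous controls; bidirectional fit to DMSO.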

[11] = read-out: Glutamate-cysteine ligase regulatory (GCLM), GCLM (gene 2730); assay: LTEA_HepaRG_GCLM: Life Technologies and Expression Analysis (LTEA) Assay for Glutamate-cysteine ligase regulatory (GCLM) using HepaRG (AID 2283500)
Summary of the method: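 Cells were plated, cultured 48 h, switched to serum-free induction medium, then dosed in duplicate for 48 h at eight half-log concentrations up to 100 uM. RNA was then profiled by qRT-PCR; gain or loss versus DMSO was fitted.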

[12] = read-out: Glutathione S-transferase M3 (GSTM3), GSTM3 (gene 2947); assay: LTEA_HepaRG_GSTM3: Life Technologies and Expression Analysis (LTEA) Assay for Glutathione S-transferase M3 (GSTM3) using HepaRG (AID 2283501)
Summary of the method: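 Expression of GSTM3 is determined by qRT-PCR in human liver HepaRG cells treated 48 h with an 8-point half-log range from 100 uM in 0.5% DMSO.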

[13] = read-out: Heat shock 70 kDa protein 1 (HSPA1A), gene 3303; assay: LTEA_HepaRG_HSPA1A: Life Technologies and Expression Analysis (LTEA) Assay for Heat shock 70 kDa protein 1 (HSPA1A) using HepaRG (AID 2283502)
Summary of the method: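 Readout is HSPA1A transcript level by microfluidic qRT-PCR, normalized to three housekeeping genes and analysed for gain or loss of signal relative to 0.5% DMSO. Human HepaRG cultures received test chemicals for 48 h at up to 100 uM.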

[14] = read-out: Hypoxia-inducible factor 1-alpha (Homo sapiens) (UniProt Q16665); assay: LTEA_HepaRG_HIF1A: Life Technologies and Expression Analysis (LTEA) Assay for Hypoxia-inducible factor 1 (HIF1A) Trancription factor using HepaRG (AID 2283503)
Summary of the method: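 Differentiated HepaRG cells in serum-free induction medium exposed 48 h, in duplicate, to 8-point half-log series from 100 uM in 0.5% DMSO. HIF1A mRNA measured by TaqMan qRT-PCR, normalized to ACTB/GAPDH/POLR2A, fitted bidirectionally versus DMSO.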

[15] = read-out: Early growth response protein 1 (EGR1) transcription factor, EGR1 (gene 1958); assay: LTEA_HepaRG_EGR1: Life Technologies and Expression Analysis (LTEA) Assay for Early growth response protein 1 (EGR1) transcription factor using HepaRG (AID 2283490)
Summary of the method: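 Differentiated HepaRG cells in serum-free induction medium exposed 48 hours, duplicate, to 8 half-log concentrations up to 100 uM in 0.5% DMSO. EGR1 mRNA measured by TaqMan qRT-PCR, normalized to ACTB, GAPDH, POLR2A; bidirectional fit versus DMSO.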

Sequence of Cytochrome P450 3A7 (Homo sapiens) (P24462 whole entry, looked up): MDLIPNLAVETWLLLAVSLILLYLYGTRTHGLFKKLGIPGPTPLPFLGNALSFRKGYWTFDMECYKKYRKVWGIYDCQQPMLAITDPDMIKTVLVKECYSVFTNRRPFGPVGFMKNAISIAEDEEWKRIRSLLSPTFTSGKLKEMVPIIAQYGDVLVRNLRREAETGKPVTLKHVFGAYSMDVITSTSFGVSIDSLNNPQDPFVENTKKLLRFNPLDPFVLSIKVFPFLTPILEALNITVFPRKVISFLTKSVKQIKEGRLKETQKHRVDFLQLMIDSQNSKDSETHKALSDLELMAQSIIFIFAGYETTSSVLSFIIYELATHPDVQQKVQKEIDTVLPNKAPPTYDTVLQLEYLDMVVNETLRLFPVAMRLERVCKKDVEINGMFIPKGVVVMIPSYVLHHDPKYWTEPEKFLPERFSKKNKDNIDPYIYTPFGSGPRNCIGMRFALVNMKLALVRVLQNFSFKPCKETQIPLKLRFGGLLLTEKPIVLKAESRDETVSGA
Sequence of Hypoxia-inducible factor 1-alpha (Homo sapiens) (Q16665 whole entry, looked up): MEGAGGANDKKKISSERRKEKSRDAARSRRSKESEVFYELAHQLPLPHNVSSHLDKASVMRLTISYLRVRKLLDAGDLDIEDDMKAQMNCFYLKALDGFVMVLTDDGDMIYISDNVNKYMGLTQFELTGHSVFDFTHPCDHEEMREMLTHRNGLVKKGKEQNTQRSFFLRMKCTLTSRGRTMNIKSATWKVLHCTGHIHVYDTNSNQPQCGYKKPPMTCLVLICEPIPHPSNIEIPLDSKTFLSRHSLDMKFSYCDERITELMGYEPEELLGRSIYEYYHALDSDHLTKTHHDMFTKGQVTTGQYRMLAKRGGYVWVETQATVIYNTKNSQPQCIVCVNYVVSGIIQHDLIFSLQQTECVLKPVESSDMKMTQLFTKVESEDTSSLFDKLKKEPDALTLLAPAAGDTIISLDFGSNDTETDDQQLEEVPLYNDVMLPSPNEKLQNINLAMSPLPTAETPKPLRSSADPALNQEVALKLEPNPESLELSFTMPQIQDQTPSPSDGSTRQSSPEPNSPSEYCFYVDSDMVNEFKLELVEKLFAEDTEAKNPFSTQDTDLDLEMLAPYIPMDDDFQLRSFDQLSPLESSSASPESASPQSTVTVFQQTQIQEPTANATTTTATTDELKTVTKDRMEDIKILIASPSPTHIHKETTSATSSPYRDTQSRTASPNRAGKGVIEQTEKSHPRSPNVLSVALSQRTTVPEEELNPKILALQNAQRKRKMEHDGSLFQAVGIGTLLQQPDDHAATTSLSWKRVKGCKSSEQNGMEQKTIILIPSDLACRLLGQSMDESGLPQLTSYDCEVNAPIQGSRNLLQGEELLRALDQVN

## Cc1cn([C@H]2C[C@H](N=[N+]=[N-])[C@@H](CO)O2)c(=O)[nH]c1=O
CYP2C9 (gene 1559)
  outcome: inactive
CYP2E1 (gene 1571)
  outcome: inactive
CYP4A11 (gene 1579)
  outcome: inactive
[1]
  outcome: inactive
[2]
  outcome: inactive
[3]
  outcome: inactive
[4]
  outcome: inactive
CYP3A5 (gene 1577)
  outcome: inactive
[5]
  outcome: inactive
[6]
  outcome: inactive
[7]
  outcome: inactive
[8]
  outcome: inactive
[9]
  outcome: inactive
[10]
  outcome: inactive
[11]
  outcome: inactive
[12]
  outcome: inactive
[13]
  outcome: inactive

## CCCCOC(=O)CC(CC(=O)OCCCC)(OC(C)=O)C(=O)OCCCC
CYP2C9 (gene 1559)
  outcome: inactive
CYP2E1 (gene 1571)
  outcome: inactive
CYP4A11 (gene 1579)
  outcome: inactive
[1]
  outcome: inactive
[2]
  outcome: inactive
[3]
  outcome: inactive
[4]
  outcome: inactive
CYP3A5 (gene 1577)
  outcome: inactive
[5]
  outcome: inactive
[6]
  outcome: inactive
[8]
  outcome: inactive
[9]
  outcome: inactive
[10]
  outcome: inactive
[11]
  outcome: inactive
[12]
  outcome: inactive
[13]
  outcome: inactive
[14]
  outcome: inactive

## CO[C@H]1/C=C/O[C@@]2(C)Oc3c(C)c(O)c4c(O)c(c(/C=N/N5CCN(C)CC5)c(O)c4c3C2=O)NC(=O)/C(C)=C\C=C\[C@H](C)[C@H](O)[C@@H](C)[C@@H](O)[C@@H](C)[C@H](OC(C)=O)[C@@H]1C
CYP2E1 (gene 1571)
  AC50: 1.06 µM (active)
CYP4A11 (gene 1579)
  AC50: 0.593 µM (active)
[1]
  outcome: inactive
[2]
  outcome: inactive
[15]
  outcome: inactive
[3]
  outcome: inactive
[5]
  AC50: 0.486 µM (active)
[6]
  outcome: inactive
[8]
  AC50: 0.379 µM (active)
[9]
  outcome: inactive
[10]
  outcome: inactive
[11]
  outcome: inactive
[12]
  outcome: inactive
[13]
  outcome: inactive

## CN1C(=O)N(c2ccccc2Br)Cc2cnc(Nc3ccc4c(c3)OCC(CO)O4)nc21 (stereo unspecified)
CYP2C9 (gene 1559)
  AC50: 32.7 µM (active)
CYP2E1 (gene 1571)
  AC50: 35 µM (active)
CYP4A11 (gene 1579)
  AC50: 50 µM (active)
[1]
  AC50: 40.5 µM (active)
[2]
  outcome: inactive
[3]
  outcome: inactive
[4]
  AC50: 50 µM (active)
CYP3A5 (gene 1577)
  AC50: 82.1 µM (active)
[5]
  AC50: 58.8 µM (active)
[6]
  AC50: 50 µM (active)
[8]
  AC50: 78 µM (active)
[9]
  AC50: 65.8 µM (active)
[10]
  AC50: 66.6 µM (active)
[11]
  outcome: inactive
[12]
  outcome: inactive
[13]
  AC50: 92.4 µM (active)
[14]
  AC50: 1.33 µM (active)

## COc1ccc2cc(S(=O)(=O)N[C@H](CC(=O)N[C@H](Cc3ccc(CN4[C@H](C)CCC[C@@H]4C)cc3)C(=O)N(C)C(C)C)c3ccc4c(c3)OCO4)ccc2c1
CYP2C9 (gene 1559)
  AC50: 11.9 µM (active)
CYP2E1 (gene 1571)
  AC50: 29.7 µM (active)
CYP4A11 (gene 1579)
  AC50: 20.7 µM (active)
[1]
  AC50: 20.4 µM (active)
[2]
  outcome: inactive
[3]
  outcome: inactive
[4]
  AC50: 25.2 µM (active)
CYP3A5 (gene 1577)
  AC50: 22.1 µM (active)
[5]
  AC50: 12.1 µM (active)
[6]
  AC50: 2.63 µM (active)
[7]
  outcome: inactive
[8]
  AC50: 81.6 µM (active)
[9]
  AC50: 56.4 µM (active)
[10]
  outcome: inactive
[11]
  AC50: 78 µM (active)
[12]
  AC50: 22.5 µM (active)
[13]
  AC50: 82.6 µM (active)
[14]
  AC50: 75.5 µM (active)

## CC[C@H](NC(=O)c1cc(F)ccc1NS(=O)(=O)c1cccc2cccnc12)c1ccccc1
CYP2C9 (gene 1559)
  AC50: 78.5 µM (active)
CYP2E1 (gene 1571)
  AC50: 22.3 µM (active)
CYP4A11 (gene 1579)
  AC50: 22.4 µM (active)
[1]
  AC50: 47.8 µM (active)
[2]
  AC50: 11.5 µM (active)
[3]
  outcome: inactive
[4]
  outcome: inactive
CYP3A5 (gene 1577)
  outcome: inactive
[5]
  AC50: 32.3 µM (active)
[6]
  AC50: 22.8 µM (active)
[7]
  AC50: 33.8 µM (active)
[8]
  AC50: 80 µM (active)
[9]
  AC50: 47.8 µM (active)
[10]
  outcome: inactive
[11]
  outcome: inactive
[12]
  outcome: inactive
[13]
  AC50: 12.2 µM (active)
[14]
  outcome: inactive
